Drawing on PubChem BioAssay (NCATS), this text covers Potency and activation for 22 compounds.

SMILES strings stand for the structures. Where “and” joins values, the source holds several entries; their conditions need not be identical. Equal entries are not always repeated. Results filed as inconclusive are left out. Unmarked numbers belong to inactive results. Calls of active or inactive are those of the source. Unless noted, calls follow the shape of the dose curve; as a rule, active = well fitted curve in the direction sought with a large enough effect; inconclusive = small, poorly fitted or top-dose-only effect, or another doubt; inactive = no such curve, though single readings can be large; an effect the other way counts as inactive or inconclusive.

Assay [1] concerns the target Cellular tumor antigen p53 (Homo sapiens) (UniProt P04637). The assay is described as follows: Primary qHTS for small molecule compounds that upregulate eGFP-tagged delta133p53alpha (in C-terminal) cells. (AID 2060324). Also: potency is read from the fitted curve at half-maximal effect. An outline of the steps:
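NCI-H358 cells pre-induced 24 h with 100 ng/ml doxycycline to express delta133p53alpha-eGFP, then dosed in doxycycline-free medium for 24 h at 37C. Fixed, Hoechst-stained; GFP intensity by laser scanning cytometry, normalized to DMSO wells.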
On the technique in general: In qHTS, concentration-response curves come from the screen itself.

The target of assay [2] is Aldehyde dehydrogenase, mitochondrial (Homo sapiens) (UniProt P05091). The assay is described as follows: qHTS for Inhibitors of the Aldehyde Dehydrogenase Family (ALDH2) Validation screens (AID 2061302; active = well fitted inhibition curve with a large enough effect; title and protocol of this record describe different tests;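 also: plate controls were DMSO vehicle for no effect and maximal DPI positive control response for full effect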).
Assay [3] has as its target Cellular tumor antigen p53 (Homo sapiens) (UniProt P04637). Nature of the assay: Primary qHTS for small molecule compounds that upregulate eGFP-tagged delta133p53alpha (in N-terminal) cells. (AID 2060322). Also: nearly all actives have a fitted effect of over 75% in size. Also: potency is read from the fitted curve at half-maximal effect.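 As to activation: series mostly up to about 56 µM; 0% = DMSO vehicle and 100% = reference activator.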 Particulars: NCI-H358 eGFP-delta133p53alpha fluorescence, 24 h; activation: active compounds read high. An outline of the steps: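 NCI-H358 cells pre-induced 24 h with 10 ng/ml doxycycline to express N-terminal eGFP-delta133p53alpha, then dosed 24 h at 37C without doxycycline; fixed, Hoechst-stained, GFP intensity by laser scanning cytometry, normalized to DMSO (0%) and 57.5 uM 5-azacytidine (100%).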

A short description of assay [4]: BET inhibitor-based combinations targeting novel dependencies in MECOM-rearranged (r) AML: HNT-34 cell line (AID 2202234). Also: nearly all actives have a fitted effect of over 35% in size. Also: potency is read from the fitted curve at half-maximal effect. In short, it runs like this: (§1)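 Seeding density was 500 cells/well, and drug exposure lasted 48 hr under standard culture conditions. Read-out used CellTiter-Glo reagent with a 15 min room-temperature incubation before luminescence measurement; AUC and Z-AUC summarize the normalized responses.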

Assay [5] can be described thus: BET inhibitor-based combinations targeting novel dependencies in MECOM-rearranged (r) AML: UCSD-AML1 cell line (AID 2202235). Also: nearly all actives have a fitted effect of over 40% in size. Also: potency is read from the fitted curve at half-maximal effect. In short, it runs like this:
as §1

Assay [6] in a line: BET inhibitor-based combinations targeting novel dependencies in MECOM-rearranged (r) AML: MV-4-11 cell line (AID 2202233). Also: nearly all actives have a fitted effect of over 45% in size. Also: potency is read from the fitted curve at half-maximal effect. In short, it runs like this:
as §1

A short description of assay [7]: BET inhibitor-based combinations targeting novel dependencies in MECOM-rearranged (r) AML: AML-191 cell line (AID 2202236; also: nearly all actives have a fitted effect of over 35% in size; also: potency is read from the fitted curve at half-maximal effect). In short, it runs like this:
(§2)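 Readout: CellTiter-Glo luminescence. Exposure: 48 h, 11 concentrations, 500 cells/well. Metric: AUC and within-line Z-AUC after DMSO/empty-well normalization.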

The nature of assay [8]: BET inhibitor-based combinations targeting novel dependencies in MECOM-rearranged (r) AML: AML-194 cell line (AID 2202237; also: nearly all actives have a fitted effect of over 40% in size; also: potency is read from the fitted curve at half-maximal effect). In short, it runs like this:
as §2

Cellular tumor antigen p53 (Homo sapiens), sequence (P04637 whole entry, looked up): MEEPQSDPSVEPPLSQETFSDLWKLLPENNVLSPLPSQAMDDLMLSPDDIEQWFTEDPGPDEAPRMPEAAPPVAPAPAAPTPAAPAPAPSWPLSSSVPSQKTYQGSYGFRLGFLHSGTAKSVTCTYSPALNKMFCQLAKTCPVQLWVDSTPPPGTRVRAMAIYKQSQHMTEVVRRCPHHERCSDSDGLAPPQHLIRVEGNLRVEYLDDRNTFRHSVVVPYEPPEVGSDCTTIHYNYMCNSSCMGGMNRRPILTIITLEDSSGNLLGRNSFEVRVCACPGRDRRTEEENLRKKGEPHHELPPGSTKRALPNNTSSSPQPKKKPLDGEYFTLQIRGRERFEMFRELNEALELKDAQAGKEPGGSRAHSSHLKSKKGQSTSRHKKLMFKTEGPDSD

Regarding `Cc1cccc(C(=O)NCN2CCN(c3ccccc3C#N)CC2)c1`, the Potency result in assay [1] and in assay [2] was “inactive” throughout.

Take `CN[C@@H](C)C(=O)N[C@H]1CCCC[C@H]2CC[C@@H](C(=O)N[C@@H](c3ccccc3)c3cn(CCCCc4ccc(CCCCn5cc([C@@H](NC(=O)[C@@H]6CC[C@@H]7CCCC[C@H](NC(=O)[C@H](C)NC)C(=O)N76)c6ccccc6)nn5)cc4)nn3)N2C1=O`: the activation in assay [3] is 16.4%. Also, the Potency result in assay [4] is “inactive”. Besides, the Potency in assay [5] is 0.0037 µM (active).

`COc1cccc2c1[C@@H]1CN(CCCCn3c(=O)[nH]c4c(sc5ncc(-c6ccccc6)nc54)c3=O)C[C@@H]1CO2`: in assay [1], the Potency entry is “inactive”.

On to `COc1ccc(-c2ccc3c(N4CCOCC4)nc(N4C[C@@H](C)O[C@@H](C)C4)nc3n2)cc1CO`, for which the Potency is 21.7 µM (active) in assay [3] and 0.934 µM (active) in assay [4].

In the case of `COc1c(C)cnc(Cn2cnc3c(Cl)nc(N)nc32)c1C`, the activation in assay [3] was -17.3%. Moreover, the results for the Potency in assay [6], in assay [5] and in assay [7] were 0.118 µM (active), 0.209 µM (active) and 0.525 µM (active), respectively.

Regarding `CC[C@H](C)n1cc(C)c2c(C(=O)NCc3c(C)cc(C)[nH]c3=O)cc(-c3ccc(N4CCNCC4)nc3)cc21`, the activation in assay [3] is -13%. Further, in assay [6], the Potency was 18.6 µM (active). Further, the Potency entry in assay [8] was “inactive”.

With `C[N+]1(CCCCC[N+]2(C)CCCC2)CCCC1`, the Potency result in assay [1] and in assay [2] was “inactive” throughout.

Consider `CCC1(O)CC2CN(CCc3c([nH]c4ccccc34)[C@@](C(=O)OC)(c3cc4c(cc3OC)N(C=O)C3[C@]45CCN4CC=C[C@@](CC)([C@@H](OC(C)=O)[C@]3(O)C(=O)OC)[C@H]45)C2)C1` (some centres not stated), for which the Potency entry in assay [1] and in assay [2] was “inactive” each time.

For the compound `CCc1c(O)cc(O)c(C(=O)c2ccc(OCCN3CCOCC3)c(OC)c2)c1CC(=O)N(CCOC)CCOC`, the activation in assay [3] was 38.5%. Moreover, the Potency is 0.662 µM (active) in assay [4] and 0.263 µM (active) in assay [5].

As to `O=C(c1ccc(F)cc1)N1CCC[C@H](c2nc(-c3ccc(F)cc3)no2)C1`, the activation in assay [3] was 6.17%. Further, the Potency in assay [6] is 18.6 µM (active). The Potency result in assay [5] and in assay [8] was “inactive” each time.

Turning to `CC(=O)O[C@]1(C(C)=O)CC[C@H]2[C@@H]3C=C(C)C4=CC(=O)CC[C@]4(C)[C@H]3CC[C@@]21C`, the activation in assay [3] was -26.8%. In assay [4], the Potency was 18.6 µM (active). Also, in assay [5], the Potency result was “inactive”.

Take `CCc1ccc(CCOc2ccc(CC3SC(=O)NC3=O)cc2)nc1` (configuration not stated): the activation in assay [3] is 7.53% and -1.15%. Further, the Potency in assay [8] is 5.25 µM (active).

Take `COC(=O)C1C2CC3c4[nH]c5cc(OC)ccc5c4CCN3CC2CC(OC(=O)c2cc(OC)c(OC)c(OC)c2)C1OC` (configuration not stated): the activation in assay [3] was 4.12%. Moreover, the Potency in assay [6] is 20.9 µM (active). Also, the Potency result in assay [5] is “inactive”.

On to `CCCCCCCc1ccc(CCc2cccc(O)c2C(=O)O)cc1`, for which the activation in assay [3] is -21.9% and 7.82%. Also, in assay [8], the Potency result is “inactive”.

For the compound `CC[C@@H]([C@H](C)O)n1ncn(-c2ccc(N3CCN(c4ccc(OCC5CO[C@@](Cn6cncn6)(c6ccc(F)cc6F)C5)cc4)CC3)cc2)c1=O` (some centres not stated), the activation in assay [3] is 7.66%. Moreover, the Potency result in assay [5] was “inactive”. In addition, the Potency in assay [8] was 4.17 µM (active).

For `CN1CCN(CCCN2c3ccccc3Sc3ccc(Cl)cc32)CC1`, the Potency entry in assay [1] and in assay [2] was “inactive” each time.

Turning to `N#CC(c1ccc(Cl)cc1)c1c(Cl)cc(-n2ncc(=O)[nH]c2=O)cc1Cl` (configuration not stated), in assay [3], the activation is -23%. Moreover, the Potency entry in assay [6] was “inactive”. Besides, the Potency in assay [7] is 16.6 µM (active).

Regarding `C[n+]1cc2c3c(ccc2c2ccc4cc5c(cc4c21)OCO5)OCO3`, the Potency in assay [1] was 7.57 µM (active).

Turning to `Cc1nc2ccc(C(=O)N3CCC4(CC3)CC(=O)c3c(cnn3C(C)C)C4)cc2[nH]1`, the activation in assay [3] is 23%. Also, the Potency entry in assay [5] and in assay [8] was “inactive” in each case.

`O=C(OCCN1CCOCC1)C1(c2ccccc2)CCCCC1`: the Potency result in assay [1] was “inactive”.

Take `N#CC1(c2ccc(NC(=O)c3cccnc3NCc3ccncc3)cc2)CCCC1`: the activation in assay [3] was -7.07%. The Potency in assay [6] is 14.8 µM (active). For the same compound, the Potency result in assay [5], in assay [7] and in assay [8] was “inactive” throughout.

Take `CCOC(CN1C(=O)[C@](CC(=O)Nc2ccc(C)cc2)(NC(=O)Nc2ccc(C)cc2)c2ccccc21)OCC`: the activation in assay [3] was 0.237%. Also, the Potency in assay [6] was 23.5 µM (active). For the same compound, the Potency result in assay [5] was “inactive”.
